Screens deposited in PubChem BioAssay by National Center for Advancing Translational Sciences (NCATS).
TDP1 cell CPT = qHTS for Inhibitors of human tyrosyl-DNA phosphodiesterase 1 (TDP1): qHTS in cells in presence of CPT; chicken DT40 Tdp1-/-;hTDP1 cells + 20 nM CPT, ATP luminescence, 48 h; Potency, µM (highest dose often 46.2 µM), inactives show at the highest dose activity change, negative = growth inhibition, usual class: inhibitors; 12% of 420,000 active; AID 686979, 2013; note: potency is the fitted concentration of half-maximal effect; nearly all actives have a fitted effect of over 55% in size
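Chicken DT40 Tdp1-/- cells complemented with human TDP1, 400 cells/well, exposed to compounds plus 20 nM camptothecin for at least 48 h at 37 C; viability read as ATP content by CellTiter-Glo luminescence.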
Giardia killer = Small Molecules that selectively kill Giardia lamblia: qHTS. Giardia lamblia trophozoite viability. activity change, % at 7.66 µM, hits read low. 0.15% of 340,000 active; in the data active = activity change below about -80%; inconclusive = between about -30% and that limit;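 note: parasites exposed to compound for two days anaerobically before the ATP read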
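Media and compound were dispensed first, then trophozoites at 100 cells/well; plates sat 48 hrs at 37 deg C without oxygen before ATP luminescence reagent was added and read after 15-30 min at room temperature.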
ELG1 DNA repair = qHTS screen for small molecules that inhibit ELG1-dependent DNA repair in human embryonic kidney (HEK293T) cells expressing luciferase-tagged ELG1; HEK293T ELG1-luciferase reporter, luminescence, 16 h; DNA damage induced by 5-fluorouridine; Potency, µM (doses to about 46.1 µM), inactives show top-dose activity change, negative = inhibition, most hits filed as inhibitors; 2.3% of 330,000 active; note: potency is the fitted concentration of half-maximal effect; nearly all actives have a fitted effect of over 55% in size
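5-Fluorouridine DNA damage + compound/DMSO, 2,000 cells/well, 16 h, 37 °C/5% CO2. ONE-Glo, 30 min RT, luminescence. Readout = decrease in reporter signal.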
DT40 TDP1 no CPT = qHTS for Inhibitors of human tyrosyl-DNA phosphodiesterase 1 (TDP1): qHTS in cells in absence of CPT | DT40 Tdp1-/- hTDP1 cells, no CPT, ATP luminescence, 48 h | 15% of 420,000 active | Potency, µM (top dose mostly 46.2 µM), inactives show at the highest dose activity change, negative = growth inhibition, most hits filed as inhibitors; note: potency is the fitted concentration of half-maximal effect; nearly all actives have a fitted effect of over 55% in size
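Chicken DT40 Tdp1-/- cells stably complemented with human TDP1 were seeded at 400 cells/well with DMSO in place of 20 nM camptothecin. After compound pinning, cells grew at least 48 hr at 37 °C; viability read by CellTiter-Glo luminescence.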
TDP1 inh = qHTS Assay for Inhibitors of Tyrosyl-DNA Phosphodiesterase (TDP1); AID 485290, 2010; Tyrosyl-DNA phosphodiesterase 1 (Homo sapiens), Q9NUW8; recombinant TDP1, AlphaScreen DNA substrate cleavage; 0.28% of 350,000 active; Potency, µM (titrated, usually from 130 µM), without a hit: at the top dose activity change, negative = inhibition, hits mostly inhibitors; note: potency is the fitted concentration of half-maximal effect; nearly all actives have a fitted effect of over 40% in size
Target sequence (Q9NUW8 whole entry, looked up): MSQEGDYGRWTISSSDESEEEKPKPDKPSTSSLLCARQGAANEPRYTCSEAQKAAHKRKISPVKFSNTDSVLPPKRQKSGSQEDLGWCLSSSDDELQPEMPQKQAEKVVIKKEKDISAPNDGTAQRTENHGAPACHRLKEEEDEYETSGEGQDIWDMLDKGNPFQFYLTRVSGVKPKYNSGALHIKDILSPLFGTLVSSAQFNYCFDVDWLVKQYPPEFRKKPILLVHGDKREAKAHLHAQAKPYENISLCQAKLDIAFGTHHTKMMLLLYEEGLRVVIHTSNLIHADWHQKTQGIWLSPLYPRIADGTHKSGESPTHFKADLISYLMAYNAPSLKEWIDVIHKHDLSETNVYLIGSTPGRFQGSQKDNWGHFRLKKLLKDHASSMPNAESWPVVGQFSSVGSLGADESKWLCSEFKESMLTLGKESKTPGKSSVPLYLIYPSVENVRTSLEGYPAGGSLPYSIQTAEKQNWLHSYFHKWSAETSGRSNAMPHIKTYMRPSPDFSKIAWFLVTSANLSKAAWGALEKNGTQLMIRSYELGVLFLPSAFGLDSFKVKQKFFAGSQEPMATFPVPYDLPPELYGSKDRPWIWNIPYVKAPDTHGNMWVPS
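Tdp1 1 nM final; 15 min RT w/ cpd; substrate 15 nM, 5 min; beads 10 ug/ml, 10 min; AlphaScreen read. Neg ctrl: no enzyme.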
IL-1B inflam inh = qHTS for Inhibitors of Inflammasome Signaling: IL-1-beta AlphaLISA Primary Screen; activity change, % at 57.5 µM; 4.7% of 360,000 active; THP-1 LPS/ATP IL-1B secretion, AlphaLISA, 16 h; active compounds read low; AID 743279, 2014; in the data active = activity change below about -50%; inconclusive = mostly about -30% to -49%
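THP-1 cells pretreated 1 hr with compounds (up to 57.5 uM final), then stimulated with LPS (250 ng/mL final) plus ATP (1.25 mM final); secreted IL-1B measured by AlphaLISA after 16 hr, decreased signal indicating inhibition.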
Numbers without * were called inactive; i = inactive; ? = inconclusive; / = no result shown; [ ] = dose if it differs, or a comment. Most compounds without a hit are left out; they make up all but 19% or so of the library. Unless noted, calls come from the whole dose curve; as a rule, active = well fitted curve in the direction sought with a large enough effect; inconclusive = small, poorly fitted or top-dose-only effect, or another doubt; inactive = no such curve, though single readings can be large; an effect the other way counts as inactive or inconclusive. % is set by controls: 0 for no effect and ±100 for the full control effect.

SMILES | TDP1 cell CPT | Giardia killer | ELG1 DNA repair | DT40 TDP1 no CPT | TDP1 inh | IL-1B inflam inh
OC(CN1CCOCC1)CN(c1ccccc1)c1ccccc1 (stereo unspecified) | ? | 2.2 | -2.7% | 11.6µM* | 0.0% | 18.4
CCc1nnc(NC(=O)CSc2nc3c(c(=O)n2C)SC(C)C3)s1 (stereo unspecified) | ? | -3.0 | 10.2% | 20.6µM* | 2.6% | 23.0
Cc1ccc(Cc2nnc3n(-c4ccccc4)nc(C(=O)c4ccccc4)n3c2=O)cc1 | ? | -1.7 | 20.6µM* | ? | 10.3%[56.1 µM] | -4.1
CCC(c1nnnn1C1CCCC1)N(Cc1cccs1)Cc1cc2cc(C)ccc2[nH]c1=O (stereo unspecified) | 18.4µM* | -11.1 | ? | 20.6µM* | 7.0% | -53.9*
CCOC(=O)c1ccc(NC(=O)c2c(Cl)cc(C)nc2C)cc1 | 3.26µM* | 2.3 | 6.4% | 5.17µM* | 5.5% | ?
COc1ccc(-c2cc(C(F)(F)F)nc(S(=O)(=O)CCCC(=O)Nc3ccccc3C(F)(F)F)n2)cc1OC | 1.16µM* | / | / | 2.06µM* | 2.9% | /
COc1ccc(CC2=C(O)c3ccccc3C(=O)C2=O)cc1 | -18.8% | 11.4 | -6.5% | -9.5% | 5.6% | 14.1
CCCc1cc(C(=O)N2CCCC(Nc3ccc(C)c(C)c3)C2)n(C)n1 (stereo unspecified) | ? | -0.4 | ? | ? | 6.2%[56.1 µM] | i
CCSc1nnc(NC(=O)CSc2nc3c(c(=O)n2C)SC(C)C3)s1 (stereo unspecified) | 14.6µM* | -10.8 | ? | 11.2µM* | 5.6% | 16.2
CCOc1cccc(N(C(=O)CCC(=O)Nc2cc(C)on2)C(C(=O)NC(C)(C)C)c2ccc(OC)cc2)c1 (stereo unspecified) | 29.1µM* | -17.9 | 0.1% | ? | / | 10.1
CCOc1ccc(/C=C/C2=Cc3c(sc(NC(=O)CSc4n[nH]c(N)n4)c3C#N)C(C)(C)C2)cc1 | 13µM* | 6.3 | ? | 14.6µM* | 7.4% | -92.6*
NC(=S)N/N=C\c1c2ccccc2cc2ccccc12 | 14.6µM* | 8.1 | ? | ? | 5.5% | -22.5
Cc1ccc2c(c1)-n1c(nc3cc(C)ccc3c1=O)C(Cc1ccccc1)NC2=O (stereo unspecified) | / | / | 13.1% | / | 1.5% | /
Cc1cccc(CN(CC(=O)N/N=C/c2cccs2)S(=O)(=O)c2ccc(Cl)cc2)c1 | ? | 11.2 | -9.0% | 29.1µM* | 1.0% | -11.1
CCOC(=O)Cn1c(=O)n(C2CCCCC2)c2nc(-c3ccccc3Cl)nc(C(N)=O)c21 | / | / | / | / | 3.0% | /
C=CCSC1=NC(=O)/C(=C/c2cccs2)S1 | ? | 12.8 | 2.3% | ? | 3.2% | -100.2*
Cc1onc(-c2ccccc2Cl)c1C(=O)Nc1ccc2c(c1)OCO2 | -14.5% | 26.3 | 5.7% | -5.4% | 3.1% | -15.7
CSc1ccc(S(=O)(=O)NCC(=O)OCC(=O)N(C)Cc2ccccc2)cc1[N+](=O)[O-] | -10.5% | -0.8 | ? | 4.8% | / | 19.0
Cc1cc(N2CCN(C(=O)c3ccoc3)CC2)n2nc(-c3ccccc3)cc2n1 | ? | / | / | 18.4µM* | / | -9.9
Nc1ncc(-c2ccccc2)n1CC1CCCO1 (stereo unspecified) | ? | -5.7 | 9.8% | 18.4µM* | 11.4% | -25.6
CCOc1ccc(N(CC(=O)N/N=C/c2ccc(OC(C)C)cc2)S(C)(=O)=O)cc1 | 11.5% | -10.2 | 8.6% | -22.3% | 2.7% | -15.2
N#Cc1ccc(NC(=O)COCc2cc(-c3ccc4c(c3)OCO4)on2)cc1 | ? | / | / | ? | 5.0% | /
COc1cccc(OC)c1C(=O)N1CCN(C(=O)c2ccc(-c3ccccc3)cc2)CC1 | ? | -7.8 | 8.1% | -16.7% | 5.5% | -17.7
CC(C#N)Sc1ccc(S(=O)(=O)N(C)C2CCCCC2)cn1 (stereo unspecified) | ? | -3.5 | 15.2% | ? | -6.3% | 16.0
C/C=C/C(=O)N1c2ccc(C)cc2C(C)=CC1(C)C | ? | -26.0 | 3.6% | ? | -0.6% | 24.8
SMILES | TDP1 cell CPT | Giardia killer | ELG1 DNA repair | DT40 TDP1 no CPT | TDP1 inh | IL-1B inflam inh
Cc1cc(NC2CCCC2)n2nc(C)c(-c3ccccc3)c2n1 | ? | -23.9 | 0.6% | ? | / | -74.1*
O=C(O)C1CCCN1c1ncnc2ccccc12 (stereo unspecified) | -36.8% | 2.1 | ? | -10.2% | 6.5% | 22.9
CCOC(=O)CN1N=C(c2ccc(Cl)s2)CSC1=O | -68.8% | 17.3 | 2.9% | -87.1% | -2.8% | -13.2
CCOC(=O)CC(=O)CSc1nc2ccccc2c(=O)n1CCc1ccccc1 | ? | / | / | ? | -7.4% | /
CCCCNc1nc(C)nc2c1nc(C)n2CCC | / | / | / | / | 8.7% | /
C=CCn1c(=N)n(CC(=O)c2ccccc2)c2ccccc21 | ? | -1.0 | 1.1% | ? | / | ?
CC(C)(C)c1ccc(C(=O)NC(Cc2c[nH]c3ccccc23)C(=O)OCC(=O)c2ccc(Br)cc2)cc1 (stereo unspecified) | -8.4% | / | / | ? | 5.7% | /
O=C(Cn1cnc2onc(-c3ccc(Cl)cc3)c2c1=O)Nc1ccc(F)cc1 | ? | / | / | ? | 0.0% | /
COCCCn1c(C)cc(C(=O)COC(=O)CCc2nc3ccccc3c(=O)[nH]2)c1C | 18.9% | 3.6 | ? | 2.5% | 6.2% | -76.1*
CCOc1ccccc1NS(=O)(=O)c1cc2[nH]c(=O)c(=O)[nH]c2cc1C | 2.7% | / | / | -26.7% | 0.0% | /
CCn1cc(CN2CCC(C(=O)Nc3ccc(Oc4ccccc4F)cc3)CC2)cn1 | ? | / | / | 20.6µM* | / | 24.2
COc1ccc(CCNC(=O)c2cc3cc(F)ccc3nc2C)cc1OC | 20.6µM* | -19.5 | / | 9.2µM* | / | 44.0
Cn1cnc([N+](=O)[O-])c1S(=O)(=O)Oc1ccc(Cl)cc1 | 0.651µM* | -0.2 | / | 2.06µM* | / | -97.3*
CN(C)CCNC(=O)c1ccccc1 | -12.8% | 2.1 | 4.1% | -10.4% | 0.5% | 14.6
